# Source: PubChem (National Center for Advancing Translational Sciences (NCATS))
# Compounds with a hit are over-represented: about 2.5% of the library has one in this group of screens.
# Cruzain inh noDet: cruzain (T. cruzi) inhibition without detergent. P25779. purified cruzain, Z-FR-AMC fluorescence, no detergent. Potency, µM, inactives show max response, negative = inhibition, usual class: inhibitors. 200,000 compounds, 2.3% hits;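 further: plate controls were enzyme without inhibitor for no effect and buffer without enzyme for full effect; nearly all actives have a fitted effect of over 40% in size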
# Target sequence (P25779 123-467 limits assumed): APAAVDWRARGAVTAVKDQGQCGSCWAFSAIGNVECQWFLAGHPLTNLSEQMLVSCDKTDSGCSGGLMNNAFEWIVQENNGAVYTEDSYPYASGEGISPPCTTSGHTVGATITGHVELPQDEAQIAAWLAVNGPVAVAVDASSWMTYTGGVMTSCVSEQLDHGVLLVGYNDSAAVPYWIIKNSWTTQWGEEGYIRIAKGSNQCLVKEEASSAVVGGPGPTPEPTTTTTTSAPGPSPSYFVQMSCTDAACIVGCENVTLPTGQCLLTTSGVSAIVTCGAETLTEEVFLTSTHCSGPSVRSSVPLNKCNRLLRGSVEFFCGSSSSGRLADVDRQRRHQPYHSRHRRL
#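 Purified cruzain at 1.5 nM, pre-incubated 15 min with compound at room temperature in 100 mM sodium acetate pH 5.5, 5 mM DTT, 0.00005% Triton X-100. Reaction started with 2 uM Z-FR-AMC; AMC fluorescence increase over 60 s gives rate.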
# Cruzain Triton: cruzain (T. cruzi) inhibition with detergent; P25779; purified cruzain, Z-FR-AMC fluorescence, 0.01% Triton; Potency, µM, for the others: max response, negative = inhibition, hits mostly inhibitors; 200,000 compounds, 0.43% hits; AID 1478;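 further: plate controls were neutral wells for no effect and buffer without enzyme for full effect; nearly all actives have a fitted effect of over 40% in size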
#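 Cysteine protease activity tested under reducing, mildly acidic conditions (100 mM sodium acetate pH 5.5, 5 mM DTT) plus 0.01% Triton X-100. Cruzain 1.5 nM; substrate Z-FR-AMC 2 uM; 15 min compound preincubation at room temperature.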
# * hit, by the source's call; u = inconclusive. The call rests on the fitted dose curve; in most records, active means well fitted curve in the direction sought with a large enough effect; inconclusive means small, poorly fitted or top-dose-only effect, or another doubt; inactive means no such curve, though single readings can be large; an effect the other way counts as inactive or inconclusive. Potency means the concentration at half of the fitted maximal effect.
SMILES,Cruzain inh noDet,Cruzain Triton
Cc1cc(C)cc(NC(=O)CCCc2nc(-c3ccco3)no2)c1,18%,-8%
Cc1cc(C(=O)CSc2nnc(N)s2)c(C)n1CCc1ccc(Cl)cc1,u,-1%
CSc1ccc(Cl)c(C(=O)NCc2ccco2)c1,20µM*,u
Clc1ccc(N/N=C/c2cccnc2)cc1,10%,-10%
O=C1NC(=O)c2cc(Nc3ccccc3)c(Nc3ccccc3)cc21,20µM*,-6%
CCOc1ccc(-c2nn(-c3ccccc3)cc2/C=C2\SC(=S)N(C3CCS(=O)(=O)C3)C2=O)cc1 (centres undefined),7.9µM*,-12%
COc1ccc(CCC(=O)NCc2ccc3c(c2)CCN3C(=O)c2cccc(C)c2)cc1,21%,-3%
COc1ccc(NC(=O)CCc2c(C)nn(-c3ccc(N4CCCC4)nn3)c2C)cc1Cl,21%,-5%
O=C(CNC(c1ccccc1)c1ccccc1)Nc1cc([N+](=O)[O-])ccc1Cl,25µM*,-7%
CCOC(=O)c1cc(-c2ccccc2)sc1NC(=O)CCN1C(=O)c2ccccc2C1=O,u,-16%
CNS(=O)(=O)c1cccc(C(=O)OCc2csc(-c3ccccc3)n2)c1,-3%,-7%
Cc1ccccc1N1C(=O)CC(Sc2nnc(-c3ccccc3)o2)C1=O (centres undefined),3%,-3%
Cc1nn(Cc2c(Cl)cccc2Cl)c(C)c1NC(=O)c1sc2ccccc2c1Cl,-3%,-6%
COC(=O)c1ccc(C(NC(=O)OCc2ccccc2)/C(=C/[C@@H](C)C(=O)NCc2cc(C)n(C)n2)c2cccnc2)cc1 (some centres undefined),-9%,-6%
O=C(Nc1ncc(Cc2ccc(SC(F)F)cc2)s1)c1ccc(OC(F)F)cc1,20µM*,-3%
Cc1nnc(NCc2ccc(Cl)cc2)c2c1nnn2Cc1ccc(F)cc1,11%,0%
COc1ccc(S(=O)(=O)c2c(Nc3ccc(C)cc3C)sc(C(=O)c3ccc(F)cc3)c2N)cc1,5µM*,-1%
C=CCc1ccccc1OCCSc1nc(-c2cccs2)nc2cc(=O)[nH]n12,7.9µM*,0%
Cc1oc2c(cc(NS(=O)(=O)c3ccc(F)cc3)c3ccccc32)c1C(=O)OCc1ccccc1,u,0%
O=C(NCC(c1ccc(Cl)cc1)N1CCCCC1)c1ccccc1 (centres undefined),-6%,-1%
COc1ccc(CNc2ncncc2-c2cccc(C#N)c2)c(OC)c1,-9%,0%
O=C(CSc1nc2ccccc2s1)N1CCCCC1,-6%,-3%
COC(=O)c1ccc(-n2c(C)cc(C(=O)COC(=O)CC3Sc4ccccc4NC3=O)c2C)cc1 (centres undefined),25µM*,-4%
S=C(NCCC(c1ccccc1)c1ccccc1)Nc1cccc(Cl)c1,16µM*,2%
CN(c1ccccc1)S(=O)(=O)c1ccc(NC(=S)NC(=O)C2CC2)cc1,-26%,-5%
SMILES,Cruzain inh noDet,Cruzain Triton
CCOC(=O)[C@@H]1[C@@H]2c3ccccc3-c3ccccc3[C@H]2C[C@H]1O,-7%,0%
C[C@H](NC(=O)[C@@H]1C[C@H]1[C@@H](NC(=O)OCc1ccccc1)c1ccccc1)c1ccccc1,16µM*,1%
Cc1cc(C)n(CC(O)Cn2c3ccccc3c3ccccc32)c(=O)n1 (centres undefined),u,1%
O=C(CSc1nc(=O)[nH]c2c1CCC2)NCc1ccc(F)cc1,7%,-1%
CC(=O)c1cccc(NC(=O)C2CCN(S(=O)(=O)c3ccc4[nH]c(=O)ccc4c3)CC2)c1,-3%,-4%
c1ccc(CCN2CCCCCC2)nc1,-2%,3%
COC(=O)CSc1nc(N)c(C#N)c(-c2ccco2)c1C#N,7%,-3%
Cc1ccc(S(=O)(=O)n2nc(-c3ccco3)nc2NCc2ccc(N(C)C)cc2)cc1,-21%,-2%
COc1ccc(O)c(/C=N/NC(=O)c2ccc(OCc3cccc(Br)c3)cc2)c1,7.9µM*,-4%
COc1ccccc1-c1nc(C#N)c(N2CCC(Cc3ccccc3)CC2)o1,u,35µM*
O=C(N/N=C/c1cccnc1)c1cc2c(ccc3ccccc32)o1,4%,-22%
COc1cccc(-c2nc3ccccc3c(=O)o2)c1,-9%,1%
Cc1ccc(Cl)cc1Nc1nc2ccccc2n2c(C)nnc12,8%,-10%
CCCc1cc(=O)oc2c(CN3CCN(C)CC3)c(O)c(Cl)cc12,u,32µM*
COc1ccc(C(=O)NCC(c2cccnc2)N2CCc3ccccc3C2)cc1 (centres undefined),-8%,-1%
COc1ccc(OC)c(NC(=S)N(CCc2c(C)[nH]c3ccc(C)cc23)Cc2cccs2)c1,25µM*,-2%
O=C(N/N=C/c1ccc(OCCCF)cc1)c1cc(OCC(F)(F)F)ccc1OCC(F)(F)F,25µM*,0%
COc1cccc(/C=N/NC(=O)c2cc(-c3cccn3C)n[nH]2)c1,25µM*,1%
O=C(N/N=C/c1ccc2c(c1)OCO2)C1COc2ccccc2O1 (centres undefined),-10%,-4%
Cc1ccc2cc(C#N)c(SCC(=O)NNC(=O)Cc3ccccc3)nc2c1,10µM*,-3%
COc1ccc2[nH]c3c(NCCN(C(C)C)C(C)C)ncnc3c2c1,13µM*,u
Cc1ccc(Cl)cc1N1CCN(S(=O)(=O)c2cccc(S(=O)(=O)N3CCCC3)c2)CC1,u,3%
COc1cccc(Cn2c(=O)n(Cc3ccco3)c(=O)c3oc4ccccc4c32)c1,-1%,-2%
Cc1cc(C)c(NC(=O)Cn2c(=O)n(Cc3ccc(C(=O)NCc4ccco4)cc3)c(=O)c3sccc32)c(C)c1,12%,-5%
O=C(CS(=O)(=O)c1nc(-c2ccc(Cl)cc2)cn1-c1ccccc1)Nc1ccc(F)cc1F,25µM*,-22%
SMILES,Cruzain inh noDet,Cruzain Triton
Cc1nn(Cc2ccccc2Cl)c2sc(C(=O)NC(C)(C)C)cc12,16%,-6%
COc1cc(-c2ccc(N=C=O)c(OC)c2)ccc1N=C=O,32µM*,-4%
Cc1cc(C)cc(OCc2ccc(C(=O)O)o2)c1,-3%,13%
COc1ccc(-c2nc3ccccc3s2)cc1NC(=O)c1cccc([N+](=O)[O-])c1C,-2%,2%
Nc1cc2c(nc3c4ccccc4c(N)cc3[n+]2-c2cccc3ccccc23)c2ccccc12 (tested in a mixture with another compound),1.3µM*,0%
CCc1nn(CC(=O)Nc2ccc(C)cc2C)c(=O)c2cc3sccc3n12,7%,0%
CCOC(=O)COc1ccc2nsnc2c1Cl,-4%,-1%
CCS(=O)(=O)c1c(Nc2cc(C)ccc2C)sc(C(=O)c2ccccc2)c1N,-9%,-8%
CCn1c(=N)c(C(=O)NCc2ccccc2)cc2c(=O)n3cccc(C)c3nc21,14%,-6%
C[C@@]1(C(=O)O)NCCc2cc(O)c(O)cc21,u,-6%
COc1cc(OC)cc(-c2nc3ccccc3c(=O)o2)c1,16µM*,0%
